Experimental data published in paper PMC7862700, “An all-to-all approach to the identification of sequence-specific readers for epigenetic DNA modifications on cytosine”.

Key:
Experiment in all cases: DAPPL (digital affinity profiling via proximity ligation, sequencing); 10 mM Tris-HCl pH 7.5, 50 mM NaCl, 1 mM DTT, 4% glycerol, room temperature, 30 min; GST-TFs on glutathione beads, 16-mer random dsDNA library, 0.1% formaldehyde crosslink after washing; high values mean tight binding
FLI1 = target: T1, FLI1 (Homo sapiens, UniProt Q01543 1-452); details: protein: recombinant; tags: N-terminal GST; dsDNA, one strand shown
T1 sequence: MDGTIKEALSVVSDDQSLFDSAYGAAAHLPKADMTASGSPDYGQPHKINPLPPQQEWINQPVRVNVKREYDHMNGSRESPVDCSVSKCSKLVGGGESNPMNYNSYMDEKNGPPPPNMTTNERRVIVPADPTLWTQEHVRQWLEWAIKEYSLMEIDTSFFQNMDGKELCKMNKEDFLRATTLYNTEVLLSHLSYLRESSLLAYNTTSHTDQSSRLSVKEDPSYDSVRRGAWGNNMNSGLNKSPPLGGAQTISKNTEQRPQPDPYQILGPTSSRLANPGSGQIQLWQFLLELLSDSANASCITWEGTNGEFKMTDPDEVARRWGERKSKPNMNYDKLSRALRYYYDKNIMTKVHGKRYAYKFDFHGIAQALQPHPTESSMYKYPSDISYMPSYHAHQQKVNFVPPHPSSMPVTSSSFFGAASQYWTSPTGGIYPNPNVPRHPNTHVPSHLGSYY
Summary of the method: (§1)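 Sequencing on an Illumina NextSeq500 followed washing, crosslinking with 0.1% formaldehyde, proximity ligation (BsaI/T4 ligase, 1 h, 37 °C) and PCR amplification of pools that had been incubated for 30 min at room temperature with 200 nmole of a random double-stranded 16-mer DNA library in Tris/NaCl/DTT/glycerol buffer. Each pool held DNA-barcoded human transcription factors, expressed in yeast as GST fusions and captured on glutathione beads, plus a tag-only sample. Binding signal is a hexamer's read frequency for a factor divided by its frequency in the tag-only sample.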

ELK1 = target: T2, ELK1 (Homo sapiens, UniProt P19419 1-428); details: protein: recombinant; tags: N-terminal GST; dsDNA, one strand shown
T2 sequence: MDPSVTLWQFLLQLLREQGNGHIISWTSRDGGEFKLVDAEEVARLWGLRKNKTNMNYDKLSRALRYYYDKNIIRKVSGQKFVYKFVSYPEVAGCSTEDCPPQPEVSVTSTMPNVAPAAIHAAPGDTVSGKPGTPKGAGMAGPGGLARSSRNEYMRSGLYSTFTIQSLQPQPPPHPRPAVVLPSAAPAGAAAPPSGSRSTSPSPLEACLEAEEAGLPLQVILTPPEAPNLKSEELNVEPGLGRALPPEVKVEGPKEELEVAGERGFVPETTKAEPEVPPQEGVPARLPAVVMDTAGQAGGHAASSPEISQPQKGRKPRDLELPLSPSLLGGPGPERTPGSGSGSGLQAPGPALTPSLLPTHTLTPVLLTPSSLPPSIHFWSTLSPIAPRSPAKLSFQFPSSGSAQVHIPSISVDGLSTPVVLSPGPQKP
Summary of the method: as §1

GABPA = target: T3, GABPA (Homo sapiens, UniProt Q06546 1-454); details: protein: recombinant; tags: N-terminal GST; dsDNA, one strand shown
T3 sequence: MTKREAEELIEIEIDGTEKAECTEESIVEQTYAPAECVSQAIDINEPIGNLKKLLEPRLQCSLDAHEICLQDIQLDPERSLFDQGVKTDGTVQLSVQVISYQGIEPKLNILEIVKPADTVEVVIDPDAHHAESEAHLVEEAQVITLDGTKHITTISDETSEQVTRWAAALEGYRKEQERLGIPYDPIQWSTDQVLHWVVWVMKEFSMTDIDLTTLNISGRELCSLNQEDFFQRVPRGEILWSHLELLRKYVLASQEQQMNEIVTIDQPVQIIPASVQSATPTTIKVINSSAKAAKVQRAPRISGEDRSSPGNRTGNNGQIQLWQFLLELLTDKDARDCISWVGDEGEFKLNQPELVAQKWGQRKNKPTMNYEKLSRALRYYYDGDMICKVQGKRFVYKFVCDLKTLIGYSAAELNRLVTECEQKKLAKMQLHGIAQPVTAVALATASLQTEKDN
Summary of the method: as §1

ERG = target: T4, ERG (Homo sapiens, UniProt P11308 1-479); details: protein: recombinant; tags: N-terminal GST; dsDNA, one strand shown
T4 sequence: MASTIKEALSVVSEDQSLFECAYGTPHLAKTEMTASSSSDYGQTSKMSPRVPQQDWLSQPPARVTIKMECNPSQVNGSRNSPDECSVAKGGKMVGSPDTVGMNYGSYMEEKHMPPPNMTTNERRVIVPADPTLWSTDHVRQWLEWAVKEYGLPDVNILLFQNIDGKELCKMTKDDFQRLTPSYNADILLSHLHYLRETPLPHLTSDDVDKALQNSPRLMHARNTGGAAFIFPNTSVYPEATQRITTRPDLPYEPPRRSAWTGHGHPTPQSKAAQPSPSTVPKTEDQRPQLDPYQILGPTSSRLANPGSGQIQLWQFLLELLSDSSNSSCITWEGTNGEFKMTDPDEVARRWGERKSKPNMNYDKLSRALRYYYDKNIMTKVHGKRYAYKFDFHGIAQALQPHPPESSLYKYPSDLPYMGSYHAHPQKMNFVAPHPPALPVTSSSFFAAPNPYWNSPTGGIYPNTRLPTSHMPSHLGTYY
Summary of the method: as §1

ELF1 = ELF1 (Homo sapiens, UniProt P32519 1-619); details: protein: recombinant; tags: N-terminal GST; dsDNA, one strand shown
Chain of ELF1 (P32519 whole entry): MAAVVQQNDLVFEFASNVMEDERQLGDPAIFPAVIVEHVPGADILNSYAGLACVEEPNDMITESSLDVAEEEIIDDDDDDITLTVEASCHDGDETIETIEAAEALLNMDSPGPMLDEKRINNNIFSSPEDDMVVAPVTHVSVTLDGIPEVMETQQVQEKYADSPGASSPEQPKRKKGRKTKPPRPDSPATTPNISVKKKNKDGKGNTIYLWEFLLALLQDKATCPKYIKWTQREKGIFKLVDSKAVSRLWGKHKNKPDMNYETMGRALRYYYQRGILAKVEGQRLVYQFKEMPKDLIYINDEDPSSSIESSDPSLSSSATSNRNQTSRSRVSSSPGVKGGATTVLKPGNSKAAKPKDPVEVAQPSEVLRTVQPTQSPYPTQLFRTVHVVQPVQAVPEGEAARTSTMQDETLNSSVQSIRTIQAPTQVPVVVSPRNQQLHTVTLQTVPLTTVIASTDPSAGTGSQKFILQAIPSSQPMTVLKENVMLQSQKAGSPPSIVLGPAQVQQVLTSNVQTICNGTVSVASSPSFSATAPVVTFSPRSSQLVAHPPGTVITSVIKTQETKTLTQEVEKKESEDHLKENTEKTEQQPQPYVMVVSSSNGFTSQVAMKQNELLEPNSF
Summary of the method: as §1

EHF = target: T5, EHF (Homo sapiens, UniProt Q9NZC4 1-300); details: protein: recombinant; tags: N-terminal GST; dsDNA, one strand shown
T5 sequence: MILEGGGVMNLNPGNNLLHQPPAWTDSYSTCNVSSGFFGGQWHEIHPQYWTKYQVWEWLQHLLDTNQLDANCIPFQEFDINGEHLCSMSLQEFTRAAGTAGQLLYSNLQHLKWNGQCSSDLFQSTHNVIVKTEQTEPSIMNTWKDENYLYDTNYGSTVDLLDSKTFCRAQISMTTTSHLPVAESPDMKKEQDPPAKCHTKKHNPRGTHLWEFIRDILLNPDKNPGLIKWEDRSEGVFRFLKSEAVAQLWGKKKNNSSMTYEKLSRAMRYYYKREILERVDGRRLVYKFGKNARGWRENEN
Summary of the method: as §1

SPI1 = SPI1 (Homo sapiens, UniProt P17947 1-270); details: protein: recombinant; tags: N-terminal GST; dsDNA, one strand shown
Summary of the method: as §1

SPIB = SPIB (Homo sapiens, UniProt Q01892 1-262); details: protein: recombinant; tags: N-terminal GST; dsDNA, one strand shown
Chain of SPIB (Q01892 whole entry): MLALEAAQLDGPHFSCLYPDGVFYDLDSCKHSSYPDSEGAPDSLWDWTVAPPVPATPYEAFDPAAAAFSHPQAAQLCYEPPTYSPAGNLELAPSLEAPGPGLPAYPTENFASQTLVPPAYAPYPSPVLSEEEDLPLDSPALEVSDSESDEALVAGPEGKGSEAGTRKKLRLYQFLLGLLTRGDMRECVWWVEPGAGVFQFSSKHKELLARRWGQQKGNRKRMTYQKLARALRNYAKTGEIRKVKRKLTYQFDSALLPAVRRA
Summary of the method: as §1

ELK3 = target: T6, ELK3 (Homo sapiens, UniProt P41970 1-407); details: protein: recombinant; tags: N-terminal GST; dsDNA, one strand shown
T6 sequence: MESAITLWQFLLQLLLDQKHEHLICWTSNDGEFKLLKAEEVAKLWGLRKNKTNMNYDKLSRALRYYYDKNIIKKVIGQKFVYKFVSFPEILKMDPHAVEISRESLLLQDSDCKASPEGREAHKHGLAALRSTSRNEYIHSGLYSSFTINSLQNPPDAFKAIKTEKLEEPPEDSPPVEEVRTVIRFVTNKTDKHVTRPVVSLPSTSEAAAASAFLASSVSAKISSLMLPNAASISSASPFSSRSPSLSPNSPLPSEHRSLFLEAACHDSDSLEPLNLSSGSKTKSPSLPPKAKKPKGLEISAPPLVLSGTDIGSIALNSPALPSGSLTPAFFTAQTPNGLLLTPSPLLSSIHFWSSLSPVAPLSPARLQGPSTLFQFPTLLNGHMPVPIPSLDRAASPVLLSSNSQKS
Summary of the method: as §1

FEV = target: T7, FEV (Homo sapiens, UniProt Q99581 1-238); details: protein: recombinant; tags: N-terminal GST; dsDNA, one strand shown
T7 sequence: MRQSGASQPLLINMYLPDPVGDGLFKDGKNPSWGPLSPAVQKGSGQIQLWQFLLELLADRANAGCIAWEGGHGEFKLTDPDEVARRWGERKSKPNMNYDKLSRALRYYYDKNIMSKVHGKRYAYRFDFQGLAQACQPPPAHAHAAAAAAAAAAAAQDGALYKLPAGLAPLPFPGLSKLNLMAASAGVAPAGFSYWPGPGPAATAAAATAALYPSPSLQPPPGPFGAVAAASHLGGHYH
Summary of the method: as §1

ETV5 = ETV5 (Homo sapiens, UniProt P41161 1-510); details: protein: recombinant; tags: N-terminal GST; dsDNA, one strand shown
Chain of ETV5 (P41161 whole entry): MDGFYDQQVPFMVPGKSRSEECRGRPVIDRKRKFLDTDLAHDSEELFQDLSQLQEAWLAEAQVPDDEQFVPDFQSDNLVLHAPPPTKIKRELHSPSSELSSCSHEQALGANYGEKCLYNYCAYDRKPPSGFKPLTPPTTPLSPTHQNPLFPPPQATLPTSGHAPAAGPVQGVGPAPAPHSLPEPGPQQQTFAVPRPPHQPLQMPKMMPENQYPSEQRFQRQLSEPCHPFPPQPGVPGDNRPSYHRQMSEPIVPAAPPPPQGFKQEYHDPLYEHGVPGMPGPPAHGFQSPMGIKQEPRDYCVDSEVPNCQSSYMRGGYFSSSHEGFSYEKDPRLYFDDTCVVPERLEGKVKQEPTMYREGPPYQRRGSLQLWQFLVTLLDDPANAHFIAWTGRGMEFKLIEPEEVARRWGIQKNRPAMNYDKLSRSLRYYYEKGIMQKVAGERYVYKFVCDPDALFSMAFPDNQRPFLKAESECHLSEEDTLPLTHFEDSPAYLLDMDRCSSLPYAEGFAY
Summary of the method: as §1

HSF1 = HSF1 (Homo sapiens, UniProt Q00613 1-529); details: protein: recombinant; tags: N-terminal GST; chain copies: 3; dsDNA, one strand shown
Chain of HSF1 (Q00613 whole entry): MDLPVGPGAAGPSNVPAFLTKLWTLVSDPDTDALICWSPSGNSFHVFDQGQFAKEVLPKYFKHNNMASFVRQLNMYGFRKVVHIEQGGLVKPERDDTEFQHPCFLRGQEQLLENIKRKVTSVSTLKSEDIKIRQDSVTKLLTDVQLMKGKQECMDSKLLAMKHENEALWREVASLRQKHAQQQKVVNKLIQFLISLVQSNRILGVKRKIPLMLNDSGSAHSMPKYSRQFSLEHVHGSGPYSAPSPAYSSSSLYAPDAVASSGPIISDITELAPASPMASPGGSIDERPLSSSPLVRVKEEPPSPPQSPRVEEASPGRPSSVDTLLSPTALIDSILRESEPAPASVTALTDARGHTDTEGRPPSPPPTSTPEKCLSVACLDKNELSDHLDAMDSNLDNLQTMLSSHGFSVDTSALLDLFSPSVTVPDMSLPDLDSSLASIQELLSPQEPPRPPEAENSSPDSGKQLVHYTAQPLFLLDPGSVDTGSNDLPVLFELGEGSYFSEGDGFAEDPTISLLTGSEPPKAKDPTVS
Summary of the method: as §1

SPIC = target: T8, SPIC (Homo sapiens, UniProt Q8N5J4 1-248); details: protein: recombinant; tags: N-terminal GST; dsDNA, one strand shown
T8 sequence: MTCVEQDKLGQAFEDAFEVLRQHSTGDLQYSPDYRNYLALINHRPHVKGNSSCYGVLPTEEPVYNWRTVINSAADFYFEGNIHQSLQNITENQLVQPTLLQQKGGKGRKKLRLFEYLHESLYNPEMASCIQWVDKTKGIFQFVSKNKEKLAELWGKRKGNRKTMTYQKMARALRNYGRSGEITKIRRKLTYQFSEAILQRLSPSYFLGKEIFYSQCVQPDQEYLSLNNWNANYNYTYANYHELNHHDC
Summary of the method: as §1

ELF4 = ELF4 (Homo sapiens, UniProt Q99607 1-663); details: protein: recombinant; tags: N-terminal GST; dsDNA, one strand shown
Chain of ELF4 (Q99607 whole entry): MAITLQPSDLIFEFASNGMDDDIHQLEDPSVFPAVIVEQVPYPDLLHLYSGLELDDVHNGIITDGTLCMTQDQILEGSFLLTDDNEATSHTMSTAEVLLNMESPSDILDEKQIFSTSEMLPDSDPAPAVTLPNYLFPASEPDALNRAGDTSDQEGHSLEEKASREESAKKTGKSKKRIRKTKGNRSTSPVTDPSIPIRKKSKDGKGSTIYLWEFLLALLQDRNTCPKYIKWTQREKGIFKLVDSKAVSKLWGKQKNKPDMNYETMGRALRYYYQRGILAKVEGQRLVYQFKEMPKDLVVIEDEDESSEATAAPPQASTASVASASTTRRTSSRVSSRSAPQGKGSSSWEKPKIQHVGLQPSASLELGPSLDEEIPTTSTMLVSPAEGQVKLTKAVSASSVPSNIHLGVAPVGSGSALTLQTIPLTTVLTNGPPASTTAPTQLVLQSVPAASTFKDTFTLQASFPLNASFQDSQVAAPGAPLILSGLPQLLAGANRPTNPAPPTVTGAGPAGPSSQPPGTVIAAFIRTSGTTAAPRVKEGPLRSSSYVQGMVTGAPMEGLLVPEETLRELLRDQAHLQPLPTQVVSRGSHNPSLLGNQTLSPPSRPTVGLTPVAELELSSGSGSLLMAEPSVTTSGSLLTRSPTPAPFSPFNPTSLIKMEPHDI
Summary of the method: as §1

ELK4 = target: T9, ELK4 (Homo sapiens, UniProt P28324-2 1-405); details: protein: recombinant; tags: N-terminal GST; dsDNA, one strand shown
T9 sequence: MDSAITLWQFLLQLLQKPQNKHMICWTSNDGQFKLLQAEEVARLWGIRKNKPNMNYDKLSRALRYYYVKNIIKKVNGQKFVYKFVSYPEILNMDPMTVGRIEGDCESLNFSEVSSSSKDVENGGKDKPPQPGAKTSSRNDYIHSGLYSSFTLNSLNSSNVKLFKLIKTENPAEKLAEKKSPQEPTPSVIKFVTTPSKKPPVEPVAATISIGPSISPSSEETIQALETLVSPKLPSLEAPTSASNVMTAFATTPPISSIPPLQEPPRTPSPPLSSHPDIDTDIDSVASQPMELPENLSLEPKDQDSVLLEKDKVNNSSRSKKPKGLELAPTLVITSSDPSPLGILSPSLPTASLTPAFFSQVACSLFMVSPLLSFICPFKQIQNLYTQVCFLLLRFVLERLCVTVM
Summary of the method: as §1

ETV2 = target: T10, ETV2 (Homo sapiens, UniProt O00321 1-342); details: protein: recombinant; tags: N-terminal GST; dsDNA, one strand shown
T10 sequence: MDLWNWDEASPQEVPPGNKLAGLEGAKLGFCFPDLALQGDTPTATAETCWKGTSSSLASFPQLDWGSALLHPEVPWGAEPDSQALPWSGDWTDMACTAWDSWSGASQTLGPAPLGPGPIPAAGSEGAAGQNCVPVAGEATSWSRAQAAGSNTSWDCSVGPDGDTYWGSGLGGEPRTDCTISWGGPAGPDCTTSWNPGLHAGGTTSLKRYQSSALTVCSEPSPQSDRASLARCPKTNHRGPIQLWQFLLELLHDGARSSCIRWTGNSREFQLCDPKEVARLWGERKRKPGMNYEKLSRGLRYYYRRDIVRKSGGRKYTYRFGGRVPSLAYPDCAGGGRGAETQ
Summary of the method: as §1

ELF3 = target: T11, ELF3 (Homo sapiens, UniProt P78545 1-371); details: protein: recombinant; tags: N-terminal GST; dsDNA, one strand shown
T11 sequence: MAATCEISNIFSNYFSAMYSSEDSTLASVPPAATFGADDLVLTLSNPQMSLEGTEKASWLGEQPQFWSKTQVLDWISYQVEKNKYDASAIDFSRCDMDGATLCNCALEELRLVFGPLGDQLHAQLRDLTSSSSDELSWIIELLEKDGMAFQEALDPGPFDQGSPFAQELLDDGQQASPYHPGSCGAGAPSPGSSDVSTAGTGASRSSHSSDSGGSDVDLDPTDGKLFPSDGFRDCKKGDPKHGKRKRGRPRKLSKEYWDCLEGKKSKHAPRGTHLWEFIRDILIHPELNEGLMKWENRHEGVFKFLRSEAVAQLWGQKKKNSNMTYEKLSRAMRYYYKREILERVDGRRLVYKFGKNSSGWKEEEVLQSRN
Summary of the method: as §1

CRX = CRX (Homo sapiens, UniProt O43186 1-299); details: protein: recombinant; tags: N-terminal GST; dsDNA, one strand shown
Chain of CRX (O43186 whole entry): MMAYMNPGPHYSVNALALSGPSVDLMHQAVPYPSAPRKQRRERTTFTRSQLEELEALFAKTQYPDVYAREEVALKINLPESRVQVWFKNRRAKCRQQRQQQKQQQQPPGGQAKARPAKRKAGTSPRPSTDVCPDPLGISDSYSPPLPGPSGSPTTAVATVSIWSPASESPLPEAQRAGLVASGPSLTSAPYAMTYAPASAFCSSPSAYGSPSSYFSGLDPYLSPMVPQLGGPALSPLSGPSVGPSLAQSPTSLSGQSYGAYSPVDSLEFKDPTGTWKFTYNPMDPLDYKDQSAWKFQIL
Summary of the method: as §1

ETV1 = ETV1 (Homo sapiens, UniProt P50549 1-477); details: protein: recombinant; tags: N-terminal GST; dsDNA, one strand shown
Chain of ETV1 (P50549 whole entry): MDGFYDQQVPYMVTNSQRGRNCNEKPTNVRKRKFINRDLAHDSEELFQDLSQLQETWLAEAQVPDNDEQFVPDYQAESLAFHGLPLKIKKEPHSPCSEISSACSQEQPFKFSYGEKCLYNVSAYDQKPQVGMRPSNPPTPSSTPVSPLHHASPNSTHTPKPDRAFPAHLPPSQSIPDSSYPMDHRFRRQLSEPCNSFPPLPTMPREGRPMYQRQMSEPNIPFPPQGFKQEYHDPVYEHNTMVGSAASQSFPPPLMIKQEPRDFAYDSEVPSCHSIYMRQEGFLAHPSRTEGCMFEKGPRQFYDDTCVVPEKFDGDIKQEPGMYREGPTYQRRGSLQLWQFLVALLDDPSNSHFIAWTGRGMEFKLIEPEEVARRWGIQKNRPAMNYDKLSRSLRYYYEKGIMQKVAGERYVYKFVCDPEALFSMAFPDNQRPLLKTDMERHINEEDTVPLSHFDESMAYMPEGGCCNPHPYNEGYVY
Summary of the method: as §1

Sequence: GTGCTT
- binding signal (FLI1): 1.21 fold enrichment (6-mer frequency, TF over GST control)
- binding signal (ELK1): 1.36 fold enrichment (6-mer frequency, TF over GST control)
- binding signal (GABPA): 1.3 fold enrichment (6-mer frequency, TF over GST control)
- binding signal (ERG): 1.38 fold enrichment (6-mer frequency, TF over GST control)
- binding signal (ELF1): 1.2 fold enrichment (6-mer frequency, TF over GST control)
- binding signal (EHF): 1.24 fold enrichment (6-mer frequency, TF over GST control)
- binding signal (SPI1): 1.33 fold enrichment (6-mer frequency, TF over GST control)
- binding signal (SPIB): 1.24 fold enrichment (6-mer frequency, TF over GST control)
- binding signal (ELK3): 1.4 fold enrichment (6-mer frequency, TF over GST control)
- binding signal (FEV): 1.25 fold enrichment (6-mer frequency, TF over GST control)
- binding signal (ETV5): 1.19 fold enrichment (6-mer frequency, TF over GST control)
- binding signal (HSF1): 1.05 fold enrichment (6-mer frequency, TF over GST control)
- binding signal (SPIC): 1.46 fold enrichment (6-mer frequency, TF over GST control)
- binding signal (ELF4): 1.27 fold enrichment (6-mer frequency, TF over GST control)
- binding signal (ELK4): 1.1 fold enrichment (6-mer frequency, TF over GST control)
- binding signal (ETV2): 1.41 fold enrichment (6-mer frequency, TF over GST control)
- binding signal (ELF3): 1.14 fold enrichment (6-mer frequency, TF over GST control)
- binding signal (CRX): 1.14 fold enrichment (6-mer frequency, TF over GST control)
- binding signal (ETV1): 1.16 fold enrichment (6-mer frequency, TF over GST control)
